Laboratory results: PubChem BioAssay AID758 (NMMLSC, 2007)
The whole screen tested about 190,000 compounds, of which about 110 (0.058%) were called active. Inconclusive results (about 2%) are left out. The list comes from a sample in which actives are over-represented; it also holds similar structures and randomly drawn compounds. Unmarked numbers belong to inactive results.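 The calls were made as follows: active = fluorescent GTP binding to Rab7 beads changed by at least 20 points from the 100% baseline, either direction, mostly lower; inconclusive = compound itself probably fluorescent, or too few beads counted; inactive = the rest.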

Test system: Rab7 GTPase wild type (dog), Bodipy-FL-GTP binding
Experiment: wildtype dog Rab7 nucleotide binding alteration – biochemical, multiplex bead flow cytometry, primary screen (AID 758);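 also: median green fluorescence of bound Bodipy-FL-GTP per Rab7 bead population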
Details: GST-Rab7 beads, fluorescent GTP binding, at 10 µM, actives lie on both sides, untreated = 100%, excess cold GTP = 0%

In order of falling GTP binding activity (percent of control):
1. CCN(Cc1ccccc1)S(=O)(=O)c1cc(C(=O)O)ccc1OC  107%
2. COC(=O)c1c(NC(C)=O)sc(C(=O)Nc2ccccc2OC)c1C  106%
3. O=C(NNC1=C(C(=O)C(F)(F)F)CCC1)c1ccncc1  106%
4. COC(=O)c1ccc(NCC(=O)N2CCCCCC2)cc1  106%
5. c1ccc(Cc2cc[n+](Cc3ccccc3)cc2)cc1  106%
6. Cc1ccc(NC(=O)C2(N3CCC3=O)CCCCC2)cc1  105%
7. CC(C)CNC(=O)/C=C/C(=O)O  105%
8. O=C(NCc1ccncc1)NC12CC3CC(CC(C3)C1)C2  104%
9. CCN(CC)CCCSc1nc2ccccc2s1  104%
10. Cc1ccc(CN2CCN(Cc3ccccc3-c3ccco3)CC2CCO)o1 (configuration not stated)  104%
11. CCOc1c(CNCc2ccc(C(=O)O)cc2)cccc1OC  103%
12. O=C(C1CCCO1)N(c1ccc(F)cc1)C1C=CS(=O)(=O)C1 (configuration not stated)  103%
13. O=C(Nc1ccccc1F)c1ccccc1-c1ccc(C(F)(F)F)cc1  103%
14. Cc1ccc(C)c(Cn2nnc3c(=O)[nH]c(C(=O)Nc4ccc(F)cc4)nc32)c1  102%
15. CC1(C)CC(N(Cc2ccccc2)C(=O)Cc2ccccc2)CCO1 (configuration not stated)  101%
16. O=C(CN1CCCC1)N1CCN(c2ccccc2)CC1  99%
17. NC(=O)c1ccccc1NC(=O)c1ccccc1F  99%
18. CCCCN(C(=O)/C=C/c1ccco1)c1c(N)n(CC(C)C)c(=O)[nH]c1=O  98%
19. CN1CCN(CCC(=O)N/N=C/C=C2\N(C)c3ccccc3C2(C)C)CC1  98%
20. O=C(Cc1ccccc1Cl)N1CCN(c2ccccn2)CC1  98%
21. Cc1ccc(NC(=O)c2ccc(Oc3ncccn3)cc2)cc1  97%
22. CC(=O)Nc1ccc(Nc2nc3c(S(=O)(=O)c4ccc(C)c(C)c4)nnn3c3ccccc23)cc1  97%
23. Cc1nc([N+](=O)[O-])c(NCCCO)n1Cc1ccccc1  96%
24. Clc1cccc(-c2nc(NCC3CCCO3)c3ccccc3n2)c1 (configuration not stated)  96%
25. CC(CC(=O)Nc1ccccc1)n1ccnc1 (configuration not stated)  96%
26. OCC1(Cc2ccccc2C(F)(F)F)CCN(Cc2cccc3cnccc23)CC1  96%
27. CCN(CC)C(=O)N(CC)Cc1ccccc1  96%
28. CCOc1cnc(-c2c(-c3ccccc3Cl)noc2C)o1  96%
29. O=C(CC1C(=O)NCCN1Cc1ccc(-c2ccccc2)cc1)NCc1ccncc1 (configuration not stated)  96%
30. COc1ccc(-c2nc(CN3CCN(c4ncccn4)CC3)c(C)o2)cc1C  95%
31. CCOC(=O)c1ccc(NC(=O)c2cc(=O)[nH]c3ccccc23)cc1  94%
32. O=C(Nc1cccnc1)c1cccc(S(=O)(=O)N2CCCC2)c1  94%
33. CCc1ccc(/C=C2\SC(N3CCOCC3)=NC2=O)cc1  94%
34. CC(C)(C)c1cnnn1-c1ccc([N+](=O)[O-])cc1  94%
35. CC(C)(C)C(=O)NCCCNc1ccc([N+](=O)[O-])cc1  94%
36. CCOC(=O)C1(CCOc2ccccc2)CCN(C(=O)c2cncs2)CC1  93%
37. COc1ccc(-c2nn(-c3ccccc3)cc2/C=C\C(=O)N2CCOCC2)cc1[N+](=O)[O-]  93%
38. CC(O)c1cccc(NC(=O)Cc2cccc3ccccc23)c1 (configuration not stated)  93%
39. CCOc1cc(/C=C2/C(=N)N3OC(C)=CC3=NC2=O)ccc1OC  93%
40. NS(=O)(=O)c1cccc(NC(=O)CN2CCCc3ccccc32)c1  93%
41. CNC(=O)COC(=O)c1cc(-c2ccc(OC)cc2)nc2ccccc12  88%

O=C(Nc1ccccc1F)c1ccccc1-c1ccccc1 was tested, and the GTP binding activity (percent of control) was 74% (active).
